Assay results taken from PubChem BioAssay (NCATS).
Where “and” joins values, the source holds several entries; their conditions need not be identical. Identical values can stand only once. Results filed as inconclusive are left out. Values without a mark were called inactive. Calls of active or inactive are those of the source. Calls follow the shape of the dose curve; as a rule, active = well fitted curve in the direction sought with a large enough effect in the repeat runs; inconclusive = weak or mixed curves; inactive = no such curve, though single readings can be large; an effect the other way counts as inactive or inconclusive.

Target: Cytochrome P450 2D6 (Homo sapiens) (UniProt P10635)
Sequence (P10635 whole entry, looked up): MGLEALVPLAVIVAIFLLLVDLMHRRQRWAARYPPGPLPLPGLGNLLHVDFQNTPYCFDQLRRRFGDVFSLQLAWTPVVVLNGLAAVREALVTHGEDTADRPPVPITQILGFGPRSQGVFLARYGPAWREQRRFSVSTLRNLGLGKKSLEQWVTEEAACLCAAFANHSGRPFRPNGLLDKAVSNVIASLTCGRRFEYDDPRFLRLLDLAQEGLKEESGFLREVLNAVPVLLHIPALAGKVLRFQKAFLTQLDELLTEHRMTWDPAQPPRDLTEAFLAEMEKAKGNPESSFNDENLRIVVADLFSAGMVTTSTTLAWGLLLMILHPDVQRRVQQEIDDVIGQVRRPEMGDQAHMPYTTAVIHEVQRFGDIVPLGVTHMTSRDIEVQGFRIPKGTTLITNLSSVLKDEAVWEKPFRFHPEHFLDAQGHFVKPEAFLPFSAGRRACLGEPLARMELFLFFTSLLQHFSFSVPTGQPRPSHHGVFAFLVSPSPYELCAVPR
Assay: Cytochrome P450 family 2 subfamily D member 6 (CYP2D6) small molecule antagonists: luciferase biochemical (cell-free) qHTS assay (AID 1645840)
Details: P450-Glo CYP2D6 enzyme, luciferin luminescence, 1 h; series mostly up to 57.4 µM; activity change, negative = inhibition: at the top concentration
How it was run: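 P450-Glo CYP2D6 system: proluciferin substrate converted by enzyme to luciferin, read by luminescence proportional to activity. Enzyme-substrate mix with compound 10 min at room temperature, then NADPH regeneration 1 h before detection reagent.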
% is scaled to controls: 0 for no effect and ±100 for the full control effect; potency is read from the fitted curve at half-maximal effect.
Also: nearly all actives have a fitted effect of over 55% in size.

Structure (SMILES)	activity change, negative = inhibition [%]	Potency
CN1CCN(c2cc3c(cc2F)c(=O)c(C(=O)O)cn3-c2ccc(F)cc2)CC1	7.39	
CCC(CC)(CC(=O)Nc1cccc(/C=C/c2nc(C3CCC3)cs2)c1)C(=O)O	-15.5	
O=[N+]([O-])c1cccc(S(=O)(=O)NCCNS(=O)(=O)c2cccc([N+](=O)[O-])c2)c1	-12.1	
COc1cc(N)c(Cl)cc1C(=O)NC1CCN(Cc2ccccc2)CC1		21.9 nM (active)
CN(C)CCOC(c1ccc(Cl)cc1)c1ccccn1 (stereo unspecified)		15500 nM (active)
CN(Cc1ccc(C(C)(C)C)cc1)Cc1cccc2ccccc12		123 nM (active)
Cc1ncc(CO)c(C=O)c1O	-1.85	
CCCCCN=C(N)N/N=C/c1c[nH]c2ccc(OC)cc12		219 nM (active)
C#C[C@]1(OC(C)=O)CC[C@H]2[C@@H]3CCC4=C/C(=N/O)CC[C@@H]4[C@H]3CC[C@@]21CC		2680 nM (active)
Cc1cccc(C)c1NC(=O)CN1CCCCCC1		11000 nM (active)
COc1ccc(-c2cc(C(F)F)nn2-c2ccc(S(N)(=O)=O)cc2)cc1F		5490 nM (active)
COC(=O)C(c1ccccc1Cl)N1CCc2sccc2C1 (stereo unspecified)		17400 nM (active)
COc1ccc(CN(CCN(C)C)c2ncccn2)cc1		490 nM (active)
O=C(CN1CCN(Cc2ccc3c(c2)OCO3)CC1)N1c2ccccc2Sc2ccccc21		195 nM (active)
CC(=O)NCCCCCC(=O)O	12.1	
CCN(CC)CCOc1ccc2c(c1)C(=O)c1cc(OCCN(CC)CC)ccc1-2	-11	
CC(C)[C@@H]1CC[C@@H](C)CC1=O	-1.43	
CNCCCCOc1ccccc1Cc1ccccc1		692 nM (active)
CCCCCCCC/C=C\CCCCCCCCN		550 nM (active)
O=C(O)C(Cc1cc(I)c(O)c(I)c1)c1ccccc1 (stereo unspecified)		inactive
CC(=O)OCC(=O)[C@H]1CC[C@H]2[C@@H]3CCC4=CC(=O)CC[C@]4(C)[C@H]3CC[C@]12C	-14.4	
CCOCCn1c(N2CCCN(C)CC2)nc2ccccc21		6920 nM (active)
CC(C)Cn1cnc2c1c(=O)n(C)c(=O)n2C	-3.42	

Target: Cytochrome P450 2C9 (Homo sapiens) (UniProt P11712)
Sequence (P11712 whole entry, looked up): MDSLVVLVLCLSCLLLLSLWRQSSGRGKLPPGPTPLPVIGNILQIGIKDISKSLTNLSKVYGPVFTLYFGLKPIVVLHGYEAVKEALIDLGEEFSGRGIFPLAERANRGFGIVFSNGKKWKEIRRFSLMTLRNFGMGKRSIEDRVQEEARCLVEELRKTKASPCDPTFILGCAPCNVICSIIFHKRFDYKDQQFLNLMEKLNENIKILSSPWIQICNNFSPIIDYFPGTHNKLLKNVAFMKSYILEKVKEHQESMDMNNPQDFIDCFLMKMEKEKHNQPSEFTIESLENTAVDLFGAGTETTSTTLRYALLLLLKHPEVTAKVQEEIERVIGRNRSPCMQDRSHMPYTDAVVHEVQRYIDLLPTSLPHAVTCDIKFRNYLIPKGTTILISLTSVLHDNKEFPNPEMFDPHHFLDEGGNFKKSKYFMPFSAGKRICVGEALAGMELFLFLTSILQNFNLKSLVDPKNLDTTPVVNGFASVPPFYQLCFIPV
Assay: Cytochrome P450 family 2 subfamily C member 9 (CYP2C9) small molecule antagonists: luciferase biochemical (cell-free) qHTS assay (AID 1645842)
Details: P450-Glo CYP2C9 enzyme assay, luciferin luminescence; series mostly up to 57.4 µM; activity change, negative = inhibition: at the top concentration
How it was run: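 P450-Glo CYP2C9 system: proluciferin substrate with enzyme in mix containing 0.4% BSA, 10 min at room temperature, then NADPH regeneration solution added and incubated 1 h at 37C. Detection reagent stopped reaction; luminescence read after 20 min as RLU.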

Structure (SMILES)	activity change, negative = inhibition [%]	Potency
Nc1nc(N)c(-c2ccccc2)s1	3.12	
CN1CCN(c2cc3c(cc2F)c(=O)c(C(=O)O)cn3-c2ccc(F)cc2)CC1	10.1	
CC(=O)Nc1ncc([N+](=O)[O-])s1	-11.2	
COc1cc(N)c(Cl)cc1C(=O)NC1CCN(Cc2ccccc2)CC1	-2.25	
CN(C)CCOC(c1ccc(Cl)cc1)c1ccccn1 (stereo unspecified)	0.392	
CC(C)(C)NC[C@H](O)COc1nsnc1N1CCOCC1	-1.48	
CCCCCN=C(N)N/N=C/c1c[nH]c2ccc(OC)cc12	-1.04	
C#C[C@]1(OC(C)=O)CC[C@H]2[C@@H]3CCC4=C/C(=N/O)CC[C@@H]4[C@H]3CC[C@@]21CC		952 nM (active) and 7.76 µM (active)
COc1ccc(-c2cc(C(F)F)nn2-c2ccc(S(N)(=O)=O)cc2)cc1F		6.17 µM (active)
O=C1OC(CN2CCOCC2)CN1/N=C/c1ccc([N+](=O)[O-])o1 (stereo unspecified)	0.782	
O=C(CN1CCN(Cc2ccc3c(c2)OCO3)CC1)N1c2ccccc2Sc2ccccc21		7.76 µM (active)
C=C1c2cccc(O)c2C(O)=C2C(=O)[C@]3(O)C(O)=C(C(N)=O)C(=O)[C@@H](N(C)C)[C@@H]3[C@@H](O)[C@H]12	0.599	
CCN(CC)CCOc1ccc2c(c1)C(=O)c1cc(OCCN(CC)CC)ccc1-2	-0.376	
